Potency and affinity values are given separately. A number with no mark means an inactive call. No rule for the calls is given here.

The assay addresses Metabotropic glutamate receptor 4 (Rattus norvegicus) (UniProt P31423). Kind of assay: PubChem AID 2185. The note with it: HEK/GIRK cells expressing rat mGluR4, thallium flux PAM; stronger effect = higher value.

Chain of Metabotropic glutamate receptor 4 (Rattus norvegicus) (P31423 whole entry, looked up): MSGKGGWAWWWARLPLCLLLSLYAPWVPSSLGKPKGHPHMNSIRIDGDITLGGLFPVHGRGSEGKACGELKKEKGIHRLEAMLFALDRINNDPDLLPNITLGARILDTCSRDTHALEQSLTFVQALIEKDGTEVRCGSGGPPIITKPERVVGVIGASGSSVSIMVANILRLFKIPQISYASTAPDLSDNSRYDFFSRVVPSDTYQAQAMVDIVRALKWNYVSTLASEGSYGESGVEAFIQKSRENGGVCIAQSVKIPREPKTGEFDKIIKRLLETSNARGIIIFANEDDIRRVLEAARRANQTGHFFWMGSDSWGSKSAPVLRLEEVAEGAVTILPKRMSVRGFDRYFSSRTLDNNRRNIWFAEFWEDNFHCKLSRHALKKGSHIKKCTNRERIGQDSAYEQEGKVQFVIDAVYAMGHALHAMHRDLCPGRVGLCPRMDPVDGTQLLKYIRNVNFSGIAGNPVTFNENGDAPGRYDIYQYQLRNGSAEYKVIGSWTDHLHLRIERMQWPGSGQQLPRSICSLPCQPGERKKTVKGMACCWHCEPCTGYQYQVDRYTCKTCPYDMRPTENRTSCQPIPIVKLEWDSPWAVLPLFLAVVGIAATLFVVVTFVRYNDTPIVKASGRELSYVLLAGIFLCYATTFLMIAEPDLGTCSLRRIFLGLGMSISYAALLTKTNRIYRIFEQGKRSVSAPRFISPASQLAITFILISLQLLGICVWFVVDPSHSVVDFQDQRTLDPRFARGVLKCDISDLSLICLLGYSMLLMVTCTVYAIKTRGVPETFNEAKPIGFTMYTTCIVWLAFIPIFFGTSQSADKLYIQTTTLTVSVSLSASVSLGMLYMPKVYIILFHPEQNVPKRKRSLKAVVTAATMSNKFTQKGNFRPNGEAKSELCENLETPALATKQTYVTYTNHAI

As to `N#Cc1ccc(NC(=O)c2ccccn2)cc1C(F)(F)F`, the % glutamate max is 26.3%.

Source of the values: PubChem BioAssay AID2185 (Vanderbilt High Throughput Screening Facility, 2009).
